Inconclusive results are not listed. A call without a number means that no potency is given here. Where a structure was tested more than once in an assay, its records may differ in their call. Active and inactive are the calls of the source. Unless noted, calls come from the whole dose curve.
Legend:
[1] = qHTS assay to identify small molecule agonists of the NFkB signaling pathway (AID 1159509; active = well fitted curve in the direction sought with a large enough effect in the signal ratio in the repeat runs, not every such curve was filed as active; the % refers to the signal ratio; note: series mostly up to about 61 µM)
How it was run: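 NFkB-bla ME-180 cells with a beta-lactamase reporter under an NF-kB response element were plated overnight, treated with compounds in DMSO for 5 hr at 37 C, then loaded with FRET substrate for 1.5 hr at room temperature.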

[2] = qHTS assay to identify small molecule agonists of the NFkB signaling pathway - cell viability counter screen (AID 1159515); note: series mostly up to about 61 µM; nearly all actives have a fitted effect of over 55% in size
How it was run: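 5 hr compound treatment of NFkB-bla ME-180 cells (2,000/well, seeded overnight beforehand), followed by reporter substrate for 1.5 hr. CellTiter-Glo added afterward; luminescence after 30 min RT.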

[3] = qHTS assay to identify small molecule agonists of the endoplasmic reticulum stress response signaling pathway (AID 1159516; active = well fitted activation curve with a large enough effect in the signal ratio in the repeat runs, not every such curve was filed as active; the % refers to the signal ratio)
How it was run: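 Reporter HeLa cells (ESRE-beta-lactamase) underwent 5 hr compound incubation at 37 C and 5% CO2 in quantitative HTS format. Detection followed 2 hr of FRET substrate loading at room temperature.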

[4] = qHTS assay to identify small molecule agonists of the endoplasmic reticulum stress response signaling pathway - cell viability counter screen (AID 1159517);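 note: HeLa cells carrying an ER stress response element beta-lactamase reporter; series mostly up to about 61 µM; nearly all actives have a fitted effect of over 50% in size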
How it was run: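 Cells, HeLa ESRE-bla; density, 1,500/well; dosing, 5 hr at 37 C, 5% CO2; readout, CellTiter-Glo luminescence after 30 min RT.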

[5] = qHTS assay to identify small molecule antagonists of the retinoid-related orphan receptor gamma (ROR-gamma) signaling pathway - cell viability counter screen (AID 1159520; active = well fitted curve in the direction sought with a large enough effect in the repeat runs; an effect the other way counts as inactive or inconclusive; note: nearly all actives have a fitted effect of over 50% in size)
How it was run: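 Cytotoxicity was read from cellular ATP (CellTiter-Glo luminescence) after 16 hr at 37 C with 1 uM doxycycline induction. The inducer was added 2 hr after compound transfer to Tet-on ROR gamma CHO cells.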

[6] = biological target: Nuclear receptor ROR-gamma (Homo sapiens) (UniProt P51449); test: qHTS assay to identify small molecule antagonists of the retinoid-related orphan receptor gamma (ROR-gamma) signaling pathway (AID 1159521; active = well fitted curve in the direction sought with a large enough effect in the repeat runs; an effect the other way counts as inactive or inconclusive; note: nearly all actives have a fitted effect of over 50% in size; note: potency is the fitted concentration of half-maximal effect; for activity change, negative = inhibition: top concentration of the series differs between compounds)
How it was run: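 Antagonist read-out: drop in luminescence (ONE-Glo) from an RORE-LUC reporter in CHO cells with doxycycline-inducible ROR-gamma; 2 hr compound pretreatment, 1 uM doxycycline, 16 hr incubation at 37 C.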

[7] = qHTS assay to identify small molecule agonists of the AP-1 signaling pathway - cell viability counter screen (AID 1159525); note: nearly all actives have a fitted effect of over 55% in size
How it was run: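 Luminescent ATP readout (Cell Titer Glo, 30 min RT), normalised to DMSO and tetra n-octyl ammonium bromide controls. Cells were ME-180 AP-1-bla in 0.5% dialyzed FBS Opti-MEM, with a 5 h, 37 °C compound exposure.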

[8] = qHTS assay to identify small molecule agonists of the AP-1 signaling pathway (AID 1159526)
[9] = qHTS assay to identify small molecule agonists of the vitamin D receptor (VDR) signaling pathway - cell viability counter screen (AID 743224; active = well fitted curve in the direction sought with a large enough effect in the repeat runs; an effect the other way counts as inactive or inconclusive; note: series mostly up to about 63 µM; nearly all actives have a fitted effect of over 50% in size)
How it was run: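 Here cell health was gauged by luminescent ATP detection (CellTiter-Glo, 30 min RT) in VDR-bla cells that had been incubated with test compounds for 16 h at 37C and 5% CO2.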

[10] = qHTS assay to identify small molecule antagonists of the vitamin D receptor (VDR) signaling pathway - cell viability counter screen (AID 743225; active = well fitted curve in the direction sought with a large enough effect in the repeat runs; an effect the other way counts as inactive or inconclusive; note: nearly all actives have a fitted effect of over 50% in size)
How it was run: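 Cytotoxicity counter screen read by CellTiter-Glo luminescence (30 min, room temperature) in the same wells as the VDR-bla antagonist readout. HEK 293T VDR-UAS-bla cells had 16 h at 37C with compound and 3 nM (final) 1-alpha,25-dihydroxyvitamin D3, then 2 h with FRET substrate.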

With CCOC(=O)c1ncn2c1CN(C)C(=O)c1c(I)cccc1-2 the outcome [1] was “inactive”, the outcome [2] was “inactive” and the outcome [3] was “inactive”. For the same compound, the Potency [4] was “inactive”, the Potency [5] was “inactive” and the Potency [6] was “inactive”. The Potency [7] was “inactive” and the outcome [8] was “inactive”.
In the case of ClCC1CO1 (stereo unspecified), the outcome [1] is reported as “inactive”, the outcome [2] is reported as “inactive” and the outcome [3] is reported as “inactive”. The Potency [4] was “inactive”, the Potency [5] was “inactive” and the Potency [6] was “inactive”. For the same compound, the Potency [7] was “inactive” and the outcome [8] was “inactive”.
In the case of C=C(Cl)CCl, the Potency [9] is reported as “inactive”, the outcome [1] is reported as “inactive” and the outcome [2] is reported as “inactive”. The outcome [3] was “inactive”, the Potency [4] was “inactive” and the Potency [5] was “inactive”. The Potency [6] was “inactive”, the Potency [7] was “inactive” and the outcome [8] was “inactive”.
For C=CC1(C)OC(=O)N(c2cc(Cl)cc(Cl)c2)C1=O (stereo unspecified), the Potency [9] was “inactive”, the outcome [1] was “inactive” and the outcome [2] was “inactive”. The outcome [3] was “inactive”, the Potency [4] was “inactive” and the Potency [5] was “inactive”. The Potency [6] was 43 µM (active) and inactive, the Potency [7] was “inactive” and the outcome [8] was “inactive”.
In the case of COP(=O)(OC)O/C(C)=C/C(=O)N(C)C, the outcome [1] is reported as “inactive”, the outcome [2] is reported as “inactive” and the outcome [3] is reported as “inactive”. The Potency [4] was “inactive”, the Potency [5] was “inactive” and the Potency [6] was “inactive”. The Potency [7] was “inactive” and the outcome [8] was “inactive”.
In the case of COc1cc(CC(C)N)cc(OC)c1OC (stereo unspecified), the Potency [9] is reported as “inactive”, the outcome [1] is reported as “inactive” and the outcome [2] is reported as “inactive”. For the same compound, the outcome [3] was “inactive”, the Potency [4] was “inactive” and the Potency [5] was “inactive”. The Potency [6] was “inactive”, the Potency [7] was “inactive” and the outcome [8] was “inactive”.
For CCOC(=O)Nc1cccc(OC(=O)Nc2ccccc2)c1, the Potency [9] was “inactive”, the Potency [10] was “inactive” and the outcome [1] was “inactive”. For the same compound, the outcome [2] was “inactive”, the outcome [3] was “inactive” and the Potency [4] was “inactive”. The Potency [5] was “inactive”, the Potency [6] was “inactive” and the Potency [7] was “inactive”. The outcome [8] was “inactive”.
In the case of Cc1ccc2cc(C)ccc2c1, the Potency [9] is reported as “inactive”, the Potency [10] is reported as “inactive” and the outcome [1] is reported as “inactive”. The outcome [2] was “inactive”, the outcome [3] was “inactive” and the Potency [4] was “inactive”. The Potency [5] was “inactive”, the Potency [6] was “inactive” and the Potency [7] was “inactive”. The outcome [8] was “inactive”.
For Cc1cc(OC(=O)N(C)C)nn1C(=O)N(C)C, the Potency [9] was “inactive”, the outcome [1] was “inactive” and the outcome [2] was “inactive”. The outcome [3] was “inactive”, the Potency [4] was “inactive” and the Potency [5] was “inactive”. The Potency [6] was “inactive”, the Potency [7] was “inactive” and the outcome [8] was “inactive”.
For N#CN, the Potency [9] was “inactive”, the Potency [10] was “inactive” and the outcome [1] was “inactive”. The outcome [2] was “inactive”, the outcome [3] was “inactive” and the Potency [4] was “inactive”. For the same compound, the Potency [5] was “inactive”, the Potency [6] was “inactive” and the Potency [7] was “inactive”. The outcome [8] was “inactive”.
For O=C(O)CBr, the Potency [9] was “inactive”, the Potency [10] was “inactive” and the outcome [1] was “inactive”. The outcome [2] was “inactive”, the outcome [3] was “inactive” and the Potency [4] was “inactive”. The Potency [5] was “inactive”, the Potency [6] was “inactive” and the Potency [7] was “inactive”. For the same compound, the outcome [8] was “inactive”.
With C=CCCC#N the Potency [9] was “inactive”, the Potency [10] was “inactive” and the outcome [1] was “inactive”. For the same compound, the outcome [2] was “inactive”, the outcome [3] was “inactive” and the Potency [4] was “inactive”. The Potency [5] was “inactive”, the Potency [6] was “inactive” and the Potency [7] was “inactive”. For the same compound, the outcome [8] was “inactive”.
For CC[C@H](N)c1ccccc1, the Potency [9] was “inactive”, the Potency [10] was “inactive” and the outcome [1] was “inactive”. The outcome [2] was “inactive”, the outcome [3] was “inactive” and the Potency [4] was “inactive”. The Potency [5] was “inactive”, the Potency [6] was “inactive” and the Potency [7] was “inactive”. The outcome [8] was “inactive”.
For CC[C@@H](CO)NC(=O)[C@@H]1C=C2c3cccc4c3c(cn4C)C[C@H]2N(C)C1, the Potency [9] was “inactive”, the Potency [10] was “inactive” and the outcome [1] was “inactive”. The outcome [2] was “inactive”, the outcome [3] was “inactive” and the Potency [4] was “inactive”. The Potency [5] was “inactive”, the Potency [6] was “inactive” and the Potency [7] was “inactive”. For the same compound, the outcome [8] was “inactive”.
With BrCCc1ccccc1 the Potency [9] was “inactive”, the outcome [1] was “inactive” and the outcome [2] was “inactive”. For the same compound, the outcome [3] was “inactive”, the Potency [4] was “inactive” and the Potency [5] was “inactive”. The Potency [6] was “inactive”, the Potency [7] was “inactive” and the outcome [8] was “inactive”.
With CC[C@@H](CO)NC(=O)[C@@H]1C=C2c3cccc4[nH]cc(c34)C[C@H]2N(C)C1 the Potency [9] was “inactive”, the Potency [10] was “inactive” and the outcome [1] was “inactive”. For the same compound, the outcome [2] was “inactive”, the outcome [3] was “inactive” and the Potency [4] was “inactive”. For the same compound, the Potency [5] was “inactive”, the Potency [6] was “inactive” and the Potency [7] was “inactive”. For the same compound, the outcome [8] was “inactive”.
With c1cncc([C@@H]2CCCCN2)c1 the Potency [9] was “inactive”, the Potency [10] was “inactive” and the outcome [1] was “inactive”. The outcome [2] was “inactive”, the outcome [3] was “inactive” and the Potency [4] was “inactive”. The Potency [5] was “inactive”, the Potency [6] was “inactive” and the Potency [7] was “inactive”. The outcome [8] was “inactive”.
In the case of S=C=S, the Potency [9] is reported as “inactive”, the outcome [1] is reported as “inactive” and the outcome [2] is reported as “inactive”. The outcome [3] was “inactive”, the Potency [4] was “inactive” and the Potency [5] was “inactive”. For the same compound, the Potency [6] was “inactive”, the Potency [7] was “inactive” and the outcome [8] was “inactive”.
For CC(C)(N)Cc1ccc(Cl)cc1, the Potency [9] was “inactive”, the Potency [10] was “inactive” and the outcome [1] was “inactive”. The outcome [2] was “inactive”, the outcome [3] was “inactive” and the Potency [4] was “inactive”. For the same compound, the Potency [5] was “inactive”, the Potency [6] was “inactive” and the Potency [7] was “inactive”. The outcome [8] was “inactive”.
In the case of COc1cccc([C@@]2(O)CCCC[C@@H]2CN(C)C)c1, the Potency [9] is reported as “inactive”, the Potency [10] is reported as “inactive” and the outcome [1] is reported as “inactive”. The outcome [2] was “inactive”, the outcome [3] was “inactive” and the Potency [4] was “inactive”. The Potency [5] was “inactive”, the Potency [6] was “inactive” and the Potency [7] was “inactive”. For the same compound, the outcome [8] was “inactive”.
For C[C@H](N)C(=O)c1ccccc1, the Potency [9] was “inactive”, the Potency [10] was “inactive” and the outcome [1] was “inactive”. The outcome [2] was “inactive”, the outcome [3] was “inactive” and the Potency [4] was “inactive”. For the same compound, the Potency [5] was “inactive”, the Potency [6] was “inactive” and the Potency [7] was “inactive”. For the same compound, the outcome [8] was “inactive”.
In the case of CCN(CCO)CCn1c(Cc2ccccc2)nc2c1c(=O)n(C)c(=O)n2C, the Potency [9] is reported as “inactive”, the outcome [1] is reported as “inactive” and the outcome [2] is reported as “inactive”. The outcome [3] was “inactive”, the Potency [4] was “inactive” and the Potency [5] was “inactive”. The Potency [6] was “inactive”, the Potency [7] was “inactive” and the outcome [8] was “inactive”.
For Oc1ccc2c3c1O[C@H]1[C@@H](O)C=C[C@H]4[C@@H](C2)NCC[C@@]341, the Potency [9] was “inactive”, the Potency [10] was “inactive” and the outcome [1] was “inactive”. The outcome [2] was “inactive”, the outcome [3] was “inactive” and the Potency [4] was “inactive”. For the same compound, the Potency [5] was “inactive”, the Potency [6] was “inactive” and the Potency [7] was “inactive”. The outcome [8] was “inactive”.
In the case of O=c1[nH]oc2c1CCNC2, the Potency [9] is reported as “inactive”, the outcome [1] is reported as “inactive” and the outcome [2] is reported as “inactive”. For the same compound, the outcome [3] was “inactive”, the Potency [4] was “inactive” and the Potency [5] was “inactive”. The Potency [6] was “inactive”, the Potency [7] was “inactive” and the outcome [8] was “inactive”.
With Clc1cc2c(cc1Cl)Oc1cc(Cl)c(Cl)cc1O2 the activity change, negative = cytotoxicity [9] was -0.698% [at 0.275 µM] (inactive), the viability change, negative = cytotoxic [10] was 2.97% [at 0.281 µM] (inactive) and the activation [1] was -0.0516% [at 0.281 µM] (inactive). For the same compound, the activity, negative = cytotoxic [2] was -0.991% [at 0.281 µM] (inactive), the activation [3] was -5.12% [at 0.281 µM] (inactive) and the activity change, negative = cytotoxicity [4] was -1.54% [at 0.281 µM] (inactive). For the same compound, the activity, negative = cytotoxicity [5] was 0.49% [at 0.349 µM] (inactive), the activity change, negative = inhibition [6] was 16.4% [at 0.35 µM] (inactive) and the viability change, negative = cytotoxic [7] was -6.16% [at 0.29 µM] (inactive). The activation [8] was 0.434% [at 0.29 µM] (inactive).
With CCOC1Oc2ccc(OS(C)(=O)=O)cc2C1(C)C (stereo unspecified) the Potency [9] was “inactive”, the Potency [10] was “inactive” and the outcome [1] was “inactive”. For the same compound, the outcome [2] was “inactive”, the outcome [3] was “inactive” and the Potency [4] was “inactive”. For the same compound, the Potency [5] was “inactive”, the Potency [6] was “inactive” and the Potency [7] was “inactive”. The outcome [8] was “inactive”.
For ClC(Cl)(Cl)Cl, the Potency [9] was “inactive”, the Potency [10] was “inactive” and the outcome [1] was “inactive”. The outcome [2] was “inactive”, the outcome [3] was “inactive” and the Potency [4] was “inactive”. For the same compound, the Potency [5] was “inactive”, the Potency [6] was “inactive” and the Potency [7] was “inactive”. The outcome [8] was “inactive”.
